# Screens (PubChem)
# SIAE primary = inhibitors of human sialic acid acetylesterase SIAE; Q9HAT2; SIAE FP-Rh probe binding, fluorescence polarization; inhibition, % at 9.66 µM; 0.69% of 370,000 active;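 active means inhibition above a cutoff: mean of compounds within the control limits plus 3 SD of those, cut at about 17% in these data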;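 further: 0% = plate median of compound wells and 100% = probe without SIAE protein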
# PRMT1 inh = blocks human protein arginine methyltransferase 1 | recombinant PRMT1, activity-based probe fluorescence polarization | AID 652257 | 1.3% of 370,000 active | Q99873 | inhibition, % at 2.79 µM;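 active means inhibition above about 21% made by adding two undisclosed values, limit read from the data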
# PAD4 FP inh = blocks human protein arginine deiminase 4; recombinant PAD4, RCA probe fluorescence polarization; AID 485272; inhibition, % at 6.36 µM; 0.41% of 330,000 active; Q9UM07;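 active means percent inhibition above a cutoff equal to the mean of all tested compounds plus 3 SD, cut at about 15% in these data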;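 further: 0% = PAD4 with RCA probe and DMSO and 100% = probe without PAD4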
# TCR CD3 inh = human TCR-CD3 binding inhibition; inhibition, % at 9.4 µM; TAMRA-labeled TCR probe fluorescence, biochemical; 0.37% of 360,000 active; in the data active means inhibition above about 19%;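 further: recombinant mutant TCR 2C K166C tagged with TAMRA read by polarization; 0% = receptor in buffer alone and 100% = receptor with positive control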
# Fam108B inh = blocks mouse Fam108B hydrolase in RBBP9 counter-screen; AID 1947; recombinant Fam108B, FP-Rh probe fluorescence polarization; inhibition, % at 9.51 µM; 0.33% of 300,000 active;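 active means inhibition above the screen mean inhibition plus 3 SD, computed separately per campaign, cut at about 18% in these data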;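 further: inhibitors lower polarization as less probe binds the enzyme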
# PME-1 inh = PME-1 (human) inhibition. inhibition, % at 5.9 µM. 0.53% of 320,000 active. Q9Y570. recombinant PME-1, FP-Rh probe fluorescence polarization;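 active means inhibition above the campaign mean of all compounds plus 3 SD, cut at about 26% in these data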;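 further: competitive labeling of PME-1 active site by serine hydrolase directed probe; 0% = PME-1 with DMSO and 100% = wells lacking PME-1 enzyme; inhibitors block probe labeling so polarization falls and inhibition rises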
# Target sequence (Q9Y570 whole entry, looked up): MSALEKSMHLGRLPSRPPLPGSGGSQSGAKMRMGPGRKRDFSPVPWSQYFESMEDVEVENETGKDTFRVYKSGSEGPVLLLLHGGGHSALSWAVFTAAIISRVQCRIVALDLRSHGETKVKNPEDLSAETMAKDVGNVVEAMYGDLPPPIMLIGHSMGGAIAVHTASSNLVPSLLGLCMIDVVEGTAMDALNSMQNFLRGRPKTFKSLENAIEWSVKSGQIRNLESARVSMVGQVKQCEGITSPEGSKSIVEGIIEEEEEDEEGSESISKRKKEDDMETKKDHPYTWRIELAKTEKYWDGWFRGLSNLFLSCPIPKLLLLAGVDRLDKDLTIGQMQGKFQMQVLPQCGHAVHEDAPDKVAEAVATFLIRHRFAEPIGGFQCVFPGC
# SIAE confirm = confirmation of human SIAE inhibitors; 13% of 2,300 active; SIAE FP-Rh activity-based probe, fluorescence polarization; AID 1117263; inhibition, % at 9.66 µM; shares compounds with SIAE primary;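 active means mean inhibition of the replicates above the hit cutoff set in the primary screen, cut at about 17% in these data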;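 further: 0% = SIAE with DMSO and probe and 100% = probe without SIAE; inhibitors lower polarization as more probe stays unbound to SIAE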
# Starred values were filed as active, the others as inactive; nt = no result shown. Sampled rows, rich in hits. Any-hit rate of the full collection: about 2.6%.
SMILES,SIAE primary,PRMT1 inh,PAD4 FP inh,TCR CD3 inh,Fam108B inh,PME-1 inh,SIAE confirm
CC(C)OC(=O)c1cc2c(ccn2C)n1CC(=O)N(Cc1ccccc1)c1ccccc1,19.0*,3.0,-2.5,3.7,0.6,10.4,14.6
CCn1c(/C=C/N(C(C)=O)c2ccccc2)[n+](CC)c2ccc(Cl)cc21,5.8,1.9,-8.2,4.6,2.1,-0.3,nt
Cc1ccc(O)c(Nc2c3ccccc3nc3ccccc23)c1,36.6*,3.8,-10.1,3.2,2.6,-29.9,-7.0
Cc1cc(C)c(NS(=O)(=O)c2c(C(=O)N3CCOCC3)c(C)n(C)c2C)c(C)c1,18.1*,2.5,-2.1,3.7,-0.2,-0.5,-1.6
COc1cccc(/C=N/NC(=O)C[n+]2ccccc2)c1O,-0.2,-2.2,-6.3,-3.3,-0.7,3.8,nt
CN(C)S(=O)(=O)c1ccc(C(=O)NC(=O)CSc2ccccc2)cc1,-0.7,1.6,1.2,4.6,6.1,2.6,nt
Cc1cc(C)n2nc(SCC(=O)c3cc(C)n(CC4CCCO4)c3C)nc2n1 (centres undefined),19.5*,0.7,-5.5,7.6,-0.5,-6.7,-0.1
CCOc1ccc(CN2C(=O)c3ccccc3C2=O)cc1C(=O)N1CCC(C(N)=O)CC1,21.6*,-3.6,-4.6,0.8,-2.8,15.1,5.3
NC(=S)Nc1cccc2cc3ccccc3cc12,19.3*,5.5,-12.2,-1.7,6.2,13.3,7.0
CC[C@H](C)[C@@H](CO)NC(=O)[C@H]1O[C@@H](n2ccc(=O)[nH]c2=O)[C@H](O)[C@@H]1O,88.1*,0.2,nt,1.1,nt,nt,78.3*
CC(C)[C@H]1/C(=C/C2CC2)N2C(=O)C[C@@H](c3ccccc3)N=C2N1Cc1ccc2c(c1)OCO2,-1.7,-0.9,nt,nt,nt,nt,nt
O=S(=O)(c1cccs1)N1CCC(c2cn3ccccc3n2)CC1,3.1,6.2,nt,nt,nt,nt,nt
Oc1ccc(/C=N/N(c2ccccc2)c2ccccc2)c(O)c1O,20.3*,12.4,-7.0,10.2,4.5,2.5,-30.4
Cc1ccccc1/C=N/Nc1ccnc2cc(Cl)ccc12,25.7*,-6.8,-7.6,-0.8,3.6,11.2,30.5*
Nc1nc(N)c2cc(CNc3ccc(Cl)c(Cl)c3)ccc2n1,39.4*,2.6,nt,-10.0,nt,nt,46.1*
CCC[C@H]1[C@@H](NC(=O)C(c2ccccc2)c2ccccc2)CC[C@@]23CCCN2C(=O)CCC[C@@H]13,-2.2,-4.6,nt,nt,nt,nt,nt
CCCc1cc(=O)oc2cc(C)cc(OCC(=O)NCc3cccnc3)c12,17.5*,1.2,-4.3,2.1,1.2,0.4,1.3
Cc1ccc(N2C(=O)N(CC(=O)Nc3cccc(Cl)c3)C(=O)C2C)cc1 (centres undefined),-4.7,0.4,-0.2,-6.1,-2.2,-4.9,nt
CCOc1ccc(/C=N/Nc2cc(N3CCOCC3)nc(C)n2)c(O)c1,31.3*,2.1,-2.7,-11.1,9.5,30.0*,26.2*
COc1ccc(CNc2cccc3[nH]c(C(F)(F)F)nc23)cc1OC,19.1*,1.3,-10.7,2.7,9.1,13.0,4.5
O=[n+]1c2c(n([O-])c3cc(Br)ccc31)CCCC2,8.2,0.7,0.0,-0.7,-0.8,0.8,nt
O=C(N[C@H](CO)Cc1ccccc1)[C@H]1O[C@@H](n2ccc(=O)[nH]c2=O)[C@H](O)[C@@H]1O,47.7*,2.9,nt,-9.8,nt,nt,43.9*
CCOC(=O)c1c(OCC)[nH]c2c1cc(O)c1ccccc12,27.6*,12.9,-13.0,12.4,8.9,39.4*,16.4
CCCC1CCC2(CCC(=O)N2CCC#N)CC1 (centres undefined),-7.0,-1.6,nt,nt,nt,nt,nt
COC(=O)[C@]12C[C@H](CC(=O)N3CCCC3)C(=O)N(CCc3ccc(OC)c(OC)c3)C1=C[C@H](C1CCCC1)O[C@@H]2C,0.6,0.8,nt,nt,nt,nt,nt
SMILES,SIAE primary,PRMT1 inh,PAD4 FP inh,TCR CD3 inh,Fam108B inh,PME-1 inh,SIAE confirm
CN(C)c1ccc(-c2csc(C(O)c3ccc(F)c(F)c3)n2)cc1 (centres undefined),17.1*,2.0,nt,2.7,nt,nt,2.3
Nn1c(Nc2ccccc2)nc2ccccc21,23.3*,-1.3,-2.5,-2.3,-3.1,-0.7,-0.1
O=C(Nc1cccc(C(F)(F)F)c1)OC1CCC12CCC(c1ccccc1)CC2 (centres undefined),-17.1,5.3,nt,nt,nt,nt,nt
COc1ccc(CSc2nnc(SCC(=O)Nc3ccc4c(c3)OCO4)s2)cc1,-3.1,-0.9,nt,nt,nt,nt,nt
COc1ccccc1C(=O)NC1CCCCN(Cc2ccc(Cl)cc2)C1=O (centres undefined),-2.8,3.3,nt,nt,nt,nt,nt
CC(=O)NC(c1ccc(C)cc1)c1cc([N+](=O)[O-])c2cccnc2c1O (centres undefined),5.4,-2.6,-8.3,-0.9,1.2,3.7,nt
CN(C)Cc1c(O)ccc2occ(C(=O)c3ccc(F)cc3)c12,22.2*,1.2,-3.7,2.3,4.9,-0.6,4.5
CC(C)(C)C(=O)NC1CCCCN(Cc2cccc(Cl)c2)C1=O (centres undefined),-2.0,-1.7,nt,nt,nt,nt,nt
O=C1NC(=Nc2ccc3ccccc3c2)S/C1=C/c1ccco1,32.3*,1.7,-14.4,-3.9,11.4,2.9,-3.1
CC1(C)CC(Nc2ccc(Nc3ccccc3)cc2)CC(C)(C)N1,19.8*,23.3*,nt,4.8,nt,nt,5.7
Cn1nc(SCC(=O)O)sc1=S,4.7,-2.6,2.5,5.3,-2.8,-6.2,nt
Cc1ccc(CN2CCCCC(NC(=O)Nc3ccccc3-c3ccccc3)C2=O)cc1 (centres undefined),3.6,-4.4,nt,nt,nt,nt,nt
CC(C)C(=O)c1cn(CC(=O)O)c2ccccc12,18.9*,-2.0,-6.5,7.3,-0.2,-1.6,5.4
Cc1ccc(/C=N/Nc2ccnc3cc(Cl)ccc23)c(C)c1,44.4*,-3.8,-0.2,6.2,15.9,35.0*,58.7*
COC1=C[C@H](C(=O)NCc2ccccn2)[C@@]2(C)Cc3ccccc3[C@H]2CC1=O,2.8,4.1,nt,nt,nt,nt,nt
O=C(CSc1nnc(-c2ccccc2)n1-c1ccc(Cl)cc1)c1ccc(F)cc1,5.5,-3.7,nt,nt,nt,nt,nt
CCCCNC(=O)C[C@@H]1C[C@@]2(C(=O)OC)CCCCC=C2N(Cc2ccccc2)C1=O,21.7*,-0.2,nt,2.8,nt,nt,-0.5
CC(=O)c1ccc(NC(=S)NCCc2ccc(S(N)(=O)=O)cc2)cc1,6.6,-1.7,-5.1,1.8,4.8,-7.4,nt
Brc1ccc(-c2nn3c(-c4ccccc4)nnc3s2)o1,-1.3,2.3,nt,nt,nt,nt,nt
COCCN1CN(S(=O)(=O)c2cccc(Cl)c2)c2nc3ccccc3nc21,3.9,-3.7,-3.9,2.0,2.1,16.6,nt
COc1ccc2[nH]c(C)c(CCNC(=S)Nc3cccc(C)c3C)c2c1,17.7*,3.3,3.9,1.4,0.4,11.0,0.1
